From PubChem
An excerpt weighted towards active compounds, which were near 3.4% of everything screened.
TROY NFkB inh = TROY signaling inhibition | Q293 LMP1-TROYcd NF-kB luciferase reporter, 4 h | inhibition, % at 10 µM | 0.98% of 360,000 active;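 active means compounds whose plate-normalised and pattern-corrected inhibition of the luciferase reporter signal at the single screening dose is 50% or more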
Shn3 3UTR inh = Schnurri-3 reporter inhibition in Clone20 osteoblasts; 0.52% of 360,000 active; Clone20 osteoblast Shn3 3'UTR firefly luciferase, 24 h; inhibition, % at 12.5 µM;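 active means mean inhibition of at least 75% with every replicate also reaching 75%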;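 further: 0% = median of neutral control wells and 100% = pilot-screen positive control compound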
HIF-2a inh = inhibitors of HIF-2a | 786-0 RCC cells HIF-2a reporter, luciferase luminescence, overnight | inhibition, % at 18.8 µM | 0.72% of 360,000 active;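 active means inhibition of the luminescence signal of 40% or more relative to plate controls, in a single-dose primary screen at 18.75 µM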
EBV LMP1 NFkB = inhibitors of Epstein-Barr LMP1-induced NF-kappaB reporter | AID 504558 | inhibition, % at 12.5 µM | LMP1-induced NF-kappaB luciferase reporter cells, luminescence | 0.69% of 350,000 active; in the data active means inhibition above about 41%;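 further: 0% = neutral control wells and 100% = reference inhibitor control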
TWEAK-Fn14 inh = blocks TWEAK-Fn14 interaction in a reporter cell assay | AID 1159606 | inhibition, % at 10 µM | TWEAK-stimulated Fn14 reporter cells, luciferase luminescence, 8 h | 2% of 360,000 active; in the data active means inhibition above about 50%
TRPM1 prom inh = reduces MITF-dependent TRPM1 promoter luciferase signal. SK-MEL-5 TRPM1 promoter luciferase, 24 h. 0.83% of 330,000 active. AID 488899. inhibition, % at 12.5 µM;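 active means mean inhibition across replicates of 60% or more, whatever share of single replicates reaches that level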
Mdm2-MdmX confirm = Mdm2/MdmX (human) interaction inhibition, confirmed; SaOS-2 split-luciferase Mdm2/MdmX complementation, luminescence; inhibition, % at 8 µM; 99% of 740 active; shares compounds with HIF-2a inh;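 active means mean inhibition of the luminescence signal across two replicates at or above 26 percent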
Target sequence (O15151 whole entry, looked up): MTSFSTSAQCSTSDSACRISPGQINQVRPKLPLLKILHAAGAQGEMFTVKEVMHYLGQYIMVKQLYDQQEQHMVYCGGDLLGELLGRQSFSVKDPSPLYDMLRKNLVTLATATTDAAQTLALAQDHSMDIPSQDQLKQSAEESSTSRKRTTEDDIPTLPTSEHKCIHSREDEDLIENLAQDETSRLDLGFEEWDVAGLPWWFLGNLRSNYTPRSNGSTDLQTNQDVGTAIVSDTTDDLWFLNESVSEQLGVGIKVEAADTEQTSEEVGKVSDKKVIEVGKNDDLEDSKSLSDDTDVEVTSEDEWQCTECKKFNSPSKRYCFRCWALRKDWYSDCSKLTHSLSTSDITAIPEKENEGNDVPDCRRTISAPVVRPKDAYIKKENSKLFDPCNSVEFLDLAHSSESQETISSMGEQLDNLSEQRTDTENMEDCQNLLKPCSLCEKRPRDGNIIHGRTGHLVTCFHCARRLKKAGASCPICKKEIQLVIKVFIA
Target sequence (Q00987 whole entry, looked up): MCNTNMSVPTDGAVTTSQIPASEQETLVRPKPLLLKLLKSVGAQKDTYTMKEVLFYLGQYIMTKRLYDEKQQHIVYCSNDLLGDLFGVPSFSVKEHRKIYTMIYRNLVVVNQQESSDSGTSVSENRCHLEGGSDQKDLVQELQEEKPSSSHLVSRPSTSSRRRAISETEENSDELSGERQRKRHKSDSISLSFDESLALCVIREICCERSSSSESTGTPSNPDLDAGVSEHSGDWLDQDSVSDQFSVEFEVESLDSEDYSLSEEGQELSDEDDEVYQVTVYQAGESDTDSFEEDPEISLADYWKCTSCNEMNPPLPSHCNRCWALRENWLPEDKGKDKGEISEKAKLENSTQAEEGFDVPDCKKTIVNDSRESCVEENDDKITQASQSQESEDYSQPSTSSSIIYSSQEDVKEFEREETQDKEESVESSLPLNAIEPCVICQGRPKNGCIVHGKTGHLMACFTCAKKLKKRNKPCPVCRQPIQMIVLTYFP
HIF-2a inh conf = confirmation of HIF-2a inhibitors; shares compounds with HIF-2a inh; 786-0 RCC cells, HIF-2a luciferase reporter luminescence, overnight; inhibition, % at 18.8 µM; 56% of 1,800 active;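 active means mean inhibition across four replicates of at least 40 percent at the single tested concentration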
HIF-1a cs = HIF-1a inhibition counter-screen for HIF-2a hits. shares compounds with HIF-2a inh. MiaPaCa-2 HIF-1a luciferase reporter, desferoxamine, overnight. inhibition, % at 18.8 µM. 72% of 1,800 active. AID 651589;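 active means mean inhibition of the reporter signal across four replicates at the single tested dose of 50% or more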
* = called active by the depositor; . = not tested or not shown.

SMILES | TROY NFkB inh | Shn3 3UTR inh | HIF-2a inh | EBV LMP1 NFkB | TWEAK-Fn14 inh | TRPM1 prom inh | HIF-2a inh conf | HIF-1a cs | others
CCN(CC(=O)Nc1ccc(NC(C)=O)cc1)C(=O)c1ccc(N2C(=O)c3ccccc3C2=O)cc1 | -10.3 | 8.6 | 11.1 | 1.3 | -11.7 | 0.1 | . | .
O=C(O)C(Cc1ccc(OS(=O)(=O)Cc2ccccc2)cc1)NS(=O)(=O)Cc1ccccc1 (stereo not drawn) | 15.3 | 2.5 | 11.6 | 0.9 | -3.3 | 12.8 | . | .
COc1ccccc1NC(=O)c1nc(S(=O)(=O)Cc2ccccc2)ncc1Cl | 72.0* | 98.8* | 89.3* | 0.6 | 74.3* | 90.7* | 82.5* | 104.1* | Mdm2-MdmX confirm=101.5*
Clc1ccc(-n2ncc3c(N4CCCCCC4)ncnc32)cc1 | 92.4* | 65.8 | 65.9* | 40.5* | 104.6* | 71.0* | 83.6* | 101.7*
COC(=O)c1cc(=O)n(Cc2cccs2)c(=Nc2ccc(F)cc2)s1 | 3.8 | 4.8 | 66.5* | 0.5 | 55.5* | . | 38.8 | 106.2*
Cc1cc(C)nc(CCNC(=O)c2cc(COc3ccc(F)cc3F)on2)n1 | -6.7 | 6.1 | 11.6 | -5.0 | -5.2 | 2.7 | . | .
Cc1c(-c2ccccc2)oc2c(C(=O)N3CCN(c4ccc([N+](=O)[O-])cc4)CC3)cccc2c1=O | 42.3 | 26.0 | 27.0 | 32.1 | 75.4* | -18.8 | . | . | Mdm2-MdmX confirm=87.0*
CC(=NNC(=S)Nc1cccc(Cl)c1)c1ccccn1 | 17.1 | 84.3 | 72.3* | 52.3* | -12.2 | 33.3 | -166.8 | 39.5
c1nc(NCc2ccc3c(c2)OCO3)c2cc(-c3ccoc3)ccc2n1 | 27.5 | -2.5 | -37.7 | 49.4* | 82.7* | -40.3 | . | . | Mdm2-MdmX confirm=88.0*
Cc1ccc(S(=O)(=O)NCC(=O)N(CC2CCCO2)C(C(=O)NCC2CCCO2)C(C)C)cc1 (stereo not drawn) | 3.5 | 7.4 | 2.2 | -1.8 | -6.7 | 11.9 | . | .
CC(C)(C)c1ccc(Oc2ccc(NC(=O)c3ccco3)cn2)cc1 | 12.2 | 76.3 | 75.2* | -98.8 | 78.2* | 12.7 | 25.7 | 40.2
O=C(Nc1ccc(N2CCN(C(=O)c3ccccc3)CC2)cc1)c1ccc([N+](=O)[O-])o1 | 8.9 | 42.2 | 90.2* | -18.5 | 3.4 | 91.1* | 87.9* | 105.1*
COc1ccccc1NC(=O)c1ccc(C(=O)Nc2ccccc2OC)nc1 | 14.1 | 17.8 | 12.8 | 3.4 | -39.4 | -2.4 | . | .
CCCc1cc(C(=O)Nc2sc(C)c(CC)c2C#N)no1 | -26.4 | 2.3 | -161.0 | -3.5 | -24.3 | . | . | .
COc1ccc(NC(=O)CCS(=O)(=O)c2ccccc2Cl)cc1S(=O)(=O)Nc1ccc(Cl)cc1 | 35.4 | 6.5 | 43.8* | -1.6 | -1.7 | 1.0 | 17.0 | 67.7*
Nc1ccn([C@@H]2O[C@H](CNCc3ccc(C#CCCO)cc3)[C@@H](O)[C@H]2O)c(=O)n1 | -1.6 | 7.5 | 2.5 | 6.0 | -10.0 | . | . | .
O=C1Nc2ccc(Br)cc2/C1=C/C(=O)c1ccc2c(c1)OCO2 | 11.8 | 97.2* | 44.9* | 3.4 | -15.7 | 66.1* | -32.9 | 95.0*
Cc1nn(-c2ccccc2Cl)c(Cl)c1/C=N/Nc1nc2ccccc2s1 | 95.4* | 83.0 | 73.6* | 56.0* | 108.1* | 98.2* | 84.0* | 92.0* | Mdm2-MdmX confirm=97.7*
CC(=O)c1cccc(NC(=O)CN2C(=O)NC(C)(C)C2=O)c1 | 9.1 | -7.7 | 2.2 | 7.3 | 4.1 | -5.2 | . | .
COc1ccc(-c2cc3nc(NCC4CCCCC4)n(C)c(=O)c3s2)cc1OC | 42.6 | 8.6 | -15.9 | . | 38.7 | . | . | .
O=C(Nc1cccc(NC(=O)c2cc([N+](=O)[O-])ccc2Cl)n1)c1cc([N+](=O)[O-])ccc1Cl | -29.3 | 43.3 | 83.7* | -288.8 | -17.6 | 31.7 | 25.3 | 102.2* | Mdm2-MdmX confirm=100.5*
CCOC(=O)NC(=O)COC(=O)CCCSc1nc2ccccc2s1 | 27.1 | 9.9 | 59.3* | -4.7 | 54.2* | 15.0 | 75.7* | 43.8
CC(C)(C)c1cc(C(c2cccnc2)N2CCN(CCO)CC2)cc(C(C)(C)C)c1O (stereo not drawn) | 9.3 | 97.4* | 88.9* | -4.0 | 41.8 | 79.1* | 80.4* | 74.5* | Mdm2-MdmX confirm=103.2*
COc1ccc(/C=N/n2cnc3c([nH]c4ccc(F)cc43)c2=O)cc1CN1CCCC1 | 5.9 | -7.5 | 10.3 | -12.3 | -28.1 | 86.3* | . | . | Mdm2-MdmX confirm=100.5*
C#CCOCCOCCOCCNc1nc(N2CCN(C(=O)CCCCCCCCCCNC(=O)Cn3cc(CCCCCN)nn3)CC2)nc(N2CCN(C(=O)CCCCCCCCCCNC(=O)Cn3cc(C[C@@H](C)O)nn3)CC2)n1 | -32.2 | -18.0 | -7.2 | -5.9 | -24.1 | -6.1 | . | .
SMILES | TROY NFkB inh | Shn3 3UTR inh | HIF-2a inh | EBV LMP1 NFkB | TWEAK-Fn14 inh | TRPM1 prom inh | HIF-2a inh conf | HIF-1a cs | others
CC1CCCC(C)N1C(=O)COC(=O)c1c[nH]c2ccccc12 (stereo not drawn) | -27.4 | -9.4 | -59.1 | -12.9 | 8.2 | -19.9 | . | .
O=C(CCl)N(Cc1cc(=O)[nH]c2ccccc12)c1ccccc1 | 8.5 | 3.3 | 47.1* | 19.9 | 81.5* | 69.2* | 69.8* | 103.9* | Mdm2-MdmX confirm=101.5*
COc1ccc(/C=C/C(=O)N(C)C2CCCCC2)cc1Br | -31.1 | -42.3 | -232.8 | -37.5 | -40.2 | -69.7 | . | .
COCc1cc(=O)[nH]c(Cc2c(Cl)cccc2Cl)n1 | -3.3 | -22.5 | 11.5 | -3.1 | -2.9 | 7.1 | . | .
COC(=O)c1ccc(CSc2nnc(-c3c[nH]c4ccccc34)n2C)o1 | -9.5 | 6.5 | -9.8 | -4.6 | -0.8 | -3.3 | . | .
O=C(Nc1cc(S(=O)(=O)N2CCOCC2)ccc1Cl)c1cc([N+](=O)[O-])ccc1Cl | 4.5 | 20.5 | 61.6* | -1.0 | 77.5* | 36.2 | 49.7* | 10.2
Cc1cc2sc3ccc(C#CC4(O)CCCCC4)cc3c(=O)c2cc1C | 89.6* | 94.3* | 92.8* | 77.6* | 106.3* | 96.4* | 97.2* | 103.2* | Mdm2-MdmX confirm=101.5*
CCN(CC)C(=O)CSc1nnc2nnc3cc(C)ccc3n12 | -27.0 | . | 3.1 | -4.0 | -5.8 | 40.6 | . | .
Cc1cc(NC(=O)c2ccccc2)c(Cl)cc1N | -0.4 | 12.1 | 69.5* | -4.6 | 27.7 | 25.8 | 84.2* | 58.8*
C[C@@H](C(=O)Nc1ccc(OC(F)F)c(Cl)c1)N1C(=O)C2CC=CCC2C1=O (stereo partly drawn) | 1.9 | 11.8 | 3.4 | -0.3 | 23.7 | 0.9 | . | .
N#CC(C#N)=C1C=CC=CN1/C(=C\c1ccccc1Cl)C(=O)c1ccccc1 | -4.6 | 86.6* | 96.6* | 0.0 | 19.8 | 76.8* | 87.8* | 93.5*
NC(=O)NC(=O)COC(=O)CCCSc1nc2ccccc2s1 | 38.5 | 16.7 | 70.6* | -6.0 | 61.3* | 17.3 | 82.9* | 61.8*
CCOc1cc(/C=C2\COc3ccccc3C2=O)cc(Br)c1OCC(=O)N(C)C | 79.4* | 75.3 | 90.7* | 11.2 | 70.2* | 88.6* | 60.5* | 105.3*
C#CCN(C[C@H]1[C@H](OC(=O)NCc2ccc(OC)c(OC)c2)[C@H](OC(=O)NCc2ccc(OC)c(OC)c2)C[C@@H](C(=O)OC)[C@H]1C(=O)OC)S(=O)(=O)c1ccc(C)cc1 | 10.0 | 10.8 | 2.6 | -17.3 | 0.8 | . | . | .
